Data: the supplement of paper PMC7393113
± gives the standard deviation of the averaged measurements.

Tested on: iBMDM (immortalised mouse bone-marrow-derived macrophages), LPS-stimulated
Assay: mitochondrial superoxide (MitoSOX fluorescence) fold increase over unstimulated control; higher = more LPS-induced mitochondrial ROS (less inhibition)
Details: inhibitor concentration: 500 nM, LPS: 100 ng/ml
Method in brief: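 After 20 h in phenol-red-free 1% FCS/DMEM in black 96-well plates, immortalised mouse bone-marrow-derived macrophages were exposed to kinase inhibitors (500 nM) for 30 min, 1 μM MitoSox for 10 min and then LPS (100 ng/ml). A ClarioStar plate reader recorded fluorescence at 510/580 nm every 60 min for 4 h. The reported mitochondrial superoxide is the mean fold induction versus untreated macrophages over triplicate wells.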

| Compound | mitochondrial superoxide (time after LPS: 1 h) | mitochondrial superoxide (time after LPS: 2 h) | mitochondrial superoxide (time after LPS: 4 h) |
| --- | --- | --- | --- |
| CCC(=O)Nc1cccc(Oc2nc(Nc3ccc(N4CCN(C)CC4)cc3OC)ncc2Cl)c1 | 1.39 ± 0.084 | 1.51 ± 0.091 | 1.79 ± 0.061 |
| O=C1NC(=O)C(=Cc2ccc(-c3ccc(F)cc3)o2)S1 (stereo in doubt) | 1.28 ± 0.044 | 1.55 ± 0.089 | 1.65 ± 0.081 |
| COc1cccc(-c2cc(=O)c3ccccc3o2)c1N | 1.48 ± 0.098 | 1.57 ± 0.021 | 1.67 ± 0.04 |
| Cc1c(CN2CCN(C(=O)[C@H](C)O)CC2)sc2c(N3CCOCC3)nc(-c3cnc(N)nc3)nc12 | 1.266 ± 0.011 | 1.44 ± 0.057 | 1.5 ± 0.061 |
| O=C(NOCC(O)CO)c1cc(Br)c(F)c(F)c1Nc1ccc(I)cc1F (configuration not stated) | 1.31 ± 0.033 | 1.3 ± 0.054 | 1.34 ± 0.065 |
| CC(C)(C)Cn1c(N)nc2ccc(-c3[nH]c(C(C)(C)C)nc3-c3ccc(F)cc3)nc21 | 1.111 ± 0.0047 | 1.17 ± 0.032 | 1.33 ± 0.066 |
| COc1cccc2cc(-c3nc([C@H]4CC[C@H](C(=O)O)CC4)n4ncnc(N)c34)[nH]c12 | 1.3 ± 0.046 | 1.39 ± 0.018 | 1.52 ± 0.017 |
| Cc1nc(NC(=O)N2CCC[C@H]2C(N)=O)sc1-c1csc(C(C)(C)C)n1 | 1.31 ± 0.053 | 1.43 ± 0.015 | 1.64 ± 0.053 |
| N#CC(=C(/N)Sc1ccccc1N)/C(C#N)=C(\N)Sc1ccccc1N | 1.36 ± 0.043 | 1.4 ± 0.048 | 1.45 ± 0.047 |
| CO[C@H]1C[C@@H]2CC[C@@H](C)[C@@](O)(O2)C(=O)C(=O)N2CCCC[C@H]2C(=O)O[C@H]([C@H](C)C[C@@H]2CC[C@@H](OCCO)[C@H](OC)C2)CC(=O)[C@H](C)/C=C(\C)[C@@H](O)[C@@H](OC)C(=O)[C@H](C)C[C@H](C)/C=C/C=C/C=C/1C [Everolimus (RAD001)] | 1.37 ± 0.055 | 1.42 ± 0.028 | 1.5 ± 0.06 |
| Nc1nccc(Oc2ccc(NC(=O)c3c[nH]cc(-c4ccc(F)cc4)c3=O)cc2F)c1Cl | 1.21 ± 0.032 | 1.22 ± 0.043 | 1.37 ± 0.11 |
| O=c1cc(-c2cccc3c2Sc2ccccc2S3)oc(N2CCOCC2)c1 | 1.39 ± 0.034 | 1.48 ± 0.063 | 1.51 ± 0.084 |
| C=CC(=O)Nc1cccc(Oc2nc(Nc3ccc(N4CCN(C)CC4)cc3)ncc2Cl)c1 | 1.54 ± 0.047 | 1.71 ± 0.056 | 1.8 ± 0.14 |
| CN(C)Cc1cccc(N=C(c2ccccc2)c2c(O)[nH]c3cc(C(N)=O)ccc23)c1 | 1.15 ± 0.031 | 1.15 ± 0.052 | 1.26 ± 0.07 |
| O=C1NC(=O)/C(=C/c2ccc3c(c2)OC(F)(F)O3)S1 | 1.26 ± 0.032 | 1.4 ± 0.033 | 1.51 ± 0.068 |
| N#Cc1c(O)c2c(-c3ccc(-c4ccccc4O)cc3)csc2[nH]c1=O | 1.3 ± 0.051 | 1.43 ± 0.023 | 1.52 ± 0.034 |
| CCn1c2ccccc2c2cc(Nc3ccnc(NCCCN4CCOCC4)n3)ccc21 | 1.41 ± 0.063 | 1.54 ± 0.086 | 1.67 ± 0.096 |
| Cn1cc(C2=C(c3ccc(Cl)cc3Cl)C(=O)NC2=O)c2ccccc21 | 1.46 ± 0.18 | 1.56 ± 0.22 | 1.68 ± 0.29 |
| CCOc1ccn(-c2ccc(F)cc2)c(=O)c1C(=O)Nc1ccc(Oc2ccnc(N)c2Cl)c(F)c1 | 1.25 ± 0.045 | 1.28 ± 0.084 | 1.28 ± 0.017 |
| CCn1c(-c2nonc2N)nc2c(C#CC(C)(C)O)ncc(OC[C@H]3CCCNC3)c21 | 1.3 ± 0.025 | 1.4 ± 0.027 | 1.49 ± 0.019 |
| CCn1cc(-c2ccnc3[nH]c(-c4cccc(CN(C)C)c4)cc23)c(-c2ccc(NC(=O)N(C)C)cc2)n1 | 1.27 ± 0.026 | 1.45 ± 0.047 | 1.71 ± 0.16 |
| CN1CCN(c2ccc3nc(-c4c(N)c5c(F)cccc5[nH]c4=O)[nH]c3c2)CC1 [Dovitinib (TKI-258) Dilactic Acid] | 1.28 ± 0.073 | 1.32 ± 0.03 | 1.51 ± 0.041 |
| Cc1ccc(Nc2nccc(N(C)c3ccc4c(C)n(C)nc4c3)n2)cc1S(N)(=O)=O [Pazopanib] | 1.19 ± 0.042 | 1.13 ± 0.082 | 1.26 ± 0.015 |
| O=P(O)(O)C(O)(Cn1ccnc1)P(=O)(O)O [Zoledronic Acid] | 1.27 ± 0.02 | 1.29 ± 0.085 | 1.4 ± 0.16 |
| NC1(c2ccc(-c3nc4ccn5c(=O)[nH]nc5c4cc3-c3ccccc3)cc2)CCC1 | 1.26 ± 0.036 | 1.34 ± 0.065 | 1.47 ± 0.14 |
| CC(C)(C)c1cc(NC(=O)Nc2ccc(-c3cn4c(n3)sc3cc(OCCN5CCOCC5)ccc34)cc2)no1 [Quizartinib (AC220)] | 1.15 ± 0.027 | 1.19 ± 0.047 | 1.31 ± 0.042 |
| Cc1csc(-c2nnc(Nc3ccc(Oc4ncccc4-c4ccnc(N)n4)cc3)c3ccccc23)c1 | 1.35 ± 0.042 | 1.5 ± 0.038 | 1.67 ± 0.046 |

| Compound | mitochondrial superoxide (time after LPS: 1 h) | mitochondrial superoxide (time after LPS: 2 h) | mitochondrial superoxide (time after LPS: 4 h) |
| --- | --- | --- | --- |
| O=C(c1ccc(Nc2nccc(-c3cc4ccccc4s3)n2)cc1)N1CCC(N2CCCC2)CC1 [IKK-16 (IKK Inhibitor VII)] | 1.08 ± 0.084 | 1.09 ± 0.087 | 1.16 ± 0.17 |
| CNC(=O)c1ccccc1Sc1ccc2c(/C=C/c3ccccn3)n[nH]c2c1 [Axitinib] | 1.77 ± 0.17 | 1.78 ± 0.17 | 1.8 ± 0.058 |
| COc1cc(Nc2ncc(F)c(Nc3ccc4c(n3)NC(=O)C(C)(C)O4)n2)cc(OC)c1OC [R406 (free base)] | 1.23 ± 0.07 | 1.32 ± 0.041 | 1.29 ± 0.065 |
| N#CC1(c2ccc(NC(=O)c3cccnc3NCc3ccncc3)cc2)CCCC1 [Apatinib] | 1.09 ± 0.056 | 1.18 ± 0.021 | 1.36 ± 0.018 |
| Fc1cc(-c2cccc3ncc(-c4cnn(C5CCNCC5)c4)nc23)cc(F)c1CN1CCOCC1 | 1.15 ± 0.05 | 1.45 ± 0.13 | 1.69 ± 0.04 |
| COc1ccc(C(=O)Nc2sc3c(c2C(N)=O)CCCC3)cc1OC | 1.42 ± 0.034 | 1.49 ± 0.045 | 1.64 ± 0.03 |
| Nc1ncnc2c1c(-c1cnc3[nH]ccc3c1)nn2C1CCCC1 | 1.34 ± 0.077 | 1.41 ± 0.079 | 1.57 ± 0.058 |
| C#Cc1cccc(Nc2ncnc3cc(OCCOC)c(OCCO)cc23)c1 | 1.16 ± 0.089 | 1.2 ± 0.038 | 1.3 ± 0.14 |
| Oc1ccc2ccccc2c1SSc1c(O)ccc2ccccc12 | 1.17 ± 0.049 | 1.22 ± 0.04 | 1.32 ± 0.015 |
| CNC(=O)c1cccc(-c2ccc3c(N4CCOC[C@@H]4C)nc(N4CCOC[C@@H]4C)nc3n2)c1 | 1.18 ± 0.058 | 1.46 ± 0.074 | 1.66 ± 0.1 |
| CNC(=O)c1ccc(C)c(-n2c(C)cc(OCc3ccc(F)cc3F)c(Br)c2=O)c1 | 1.33 ± 0.056 | 1.48 ± 0.059 | 1.6 ± 0.016 |
| CS(=O)(=O)N1CCN(Cc2cc3nc(-c4cccc5[nH]ncc45)nc(N4CCOCC4)c3s2)CC1 | 1.28 ± 0.025 | 1.42 ± 0.027 | 1.6 ± 0.041 |
| O=C1NC(=O)C(c2ccccc2[N+](=O)[O-])=C1Nc1ccc(O)c(Cl)c1 | 1.12 ± 0.024 | 1.45 ± 0.084 | 1.63 ± 0.063 |
| CCc1cc2c(cc1N1CCC(N3CCOCC3)CC1)C(C)(C)c1[nH]c3cc(C#N)ccc3c1C2=O | 1.26 ± 0.097 | 1.4 ± 0.066 | 1.64 ± 0.12 |
| COc1cc2c(N3CCN(C(=O)Nc4ccc(OC(C)C)cc4)CC3)ncnc2cc1OCCCN1CCCCC1 [Tandutinib (MLN518)] | 1.61 ± 0.038 | 1.77 ± 0.029 | 1.72 ± 0.062 |
| Cn1cc(-c2cnn3c(N)c(Br)c([C@@H]4CCCNC4)nc23)cn1 | 1.12 ± 0.091 | 1.4 ± 0.22 | 1.54 ± 0.11 |
| Cc1c(C(=O)N2CCOc3ccc(-c4ccc(N)nc4)cc3C2)ccc(S(C)(=O)=O)c1F | 1.112 ± 0.0078 | 1.25 ± 0.064 | 1.32 ± 0.059 |
| CC(C)CC(=O)Nc1n[nH]c2c1CN(C(=O)C1CCN(C)CC1)C2(C)C | 1.08 ± 0.049 | 1.13 ± 0.04 | 1.27 ± 0.079 |
| Cc1cc(C(=O)NOCCO)c(Nc2ccc(I)cc2F)n(C)c1=O | 1.05 ± 0.042 | 1.25 ± 0.092 | 1.39 ± 0.073 |
| NCC(=O)Nc1ccc(-n2nc(C(F)(F)F)cc2-c2ccc3c(ccc4ccccc43)c2)cc1 | 1.414 ± 0.012 | 1.41 ± 0.031 | 1.49 ± 0.087 |
| CCCCCCCCCCCCc1ccc(S(=O)(=O)Nc2nncs2)cc1 | 1.21 ± 0.041 | 1.2 ± 0.016 | 1.2 ± 0.038 |
| CC(C)(C)c1nc(-c2cccc(NS(=O)(=O)c3c(F)cccc3F)c2F)c(-c2ccnc(N)n2)s1 | 1.25 ± 0.046 | 1.43 ± 0.054 | 1.73 ± 0.12 |
| CCN1CCN(c2ccc(Nc3cc(N(C)C(=O)Nc4c(Cl)c(OC)cc(OC)c4Cl)ncn3)cc2)CC1 | 1.2 ± 0.021 | 1.24 ± 0.035 | 1.35 ± 0.06 |
| Cc1cc(C(C)Nc2ccccc2)c2nc(N3CCOCC3)cc(=O)n2c1 (configuration not stated) | 1.51 ± 0.032 | 1.66 ± 0.072 | 1.74 ± 0.094 |
| CCN(CC)CCCC(C)Nc1nc(C)cc(Nc2ccc3nc(C)cc(N)c3c2)n1 (configuration not stated) | 1.35 ± 0.041 | 1.53 ± 0.051 | 1.65 ± 0.15 |
| Cn1cc(-c2[nH]c3cc(NC(=O)[C@H](N)C4CCCCC4)cc4c3c2C=NNC4=O)cn1 | 1.15 ± 0.062 | 1.15 ± 0.043 | 1.27 ± 0.029 |
| COC(=O)Nc1ccc(-c2nc(N3CCOCC3)c3cnn(C4CCN(C(=O)OC)CC4)c3n2)cc1 | 1.14 ± 0.026 | 1.13 ± 0.02 | 1.14 ± 0.024 |
